Where “and” joins values, the source holds several entries; their conditions need not be identical. Equal values may be shown once. The whole screen tested about 140,000 compounds, of which about 80 (0.06%) were called active. The full list was thinned out, with actives kept by preference. Values without a mark were called inactive. Rule as the data show it: active = displacement above about 50%; inactive = the rest.

In the assay the target is Heat shock 70 kDa protein 1A (Homo sapiens) (UniProt P0DMV8). Briefly: Hsp70 inhibitors, probe displacement, primary screen, biochemical, fluorescence polarization (AID 583).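 Also: plate controls were vehicle for no effect and reference ligand for full effect.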 The settings on record: mP, at 20 µM, stronger effect = higher value.
Heat shock 70 kDa protein 1A (Homo sapiens), sequence (P0DMV8 whole entry, looked up): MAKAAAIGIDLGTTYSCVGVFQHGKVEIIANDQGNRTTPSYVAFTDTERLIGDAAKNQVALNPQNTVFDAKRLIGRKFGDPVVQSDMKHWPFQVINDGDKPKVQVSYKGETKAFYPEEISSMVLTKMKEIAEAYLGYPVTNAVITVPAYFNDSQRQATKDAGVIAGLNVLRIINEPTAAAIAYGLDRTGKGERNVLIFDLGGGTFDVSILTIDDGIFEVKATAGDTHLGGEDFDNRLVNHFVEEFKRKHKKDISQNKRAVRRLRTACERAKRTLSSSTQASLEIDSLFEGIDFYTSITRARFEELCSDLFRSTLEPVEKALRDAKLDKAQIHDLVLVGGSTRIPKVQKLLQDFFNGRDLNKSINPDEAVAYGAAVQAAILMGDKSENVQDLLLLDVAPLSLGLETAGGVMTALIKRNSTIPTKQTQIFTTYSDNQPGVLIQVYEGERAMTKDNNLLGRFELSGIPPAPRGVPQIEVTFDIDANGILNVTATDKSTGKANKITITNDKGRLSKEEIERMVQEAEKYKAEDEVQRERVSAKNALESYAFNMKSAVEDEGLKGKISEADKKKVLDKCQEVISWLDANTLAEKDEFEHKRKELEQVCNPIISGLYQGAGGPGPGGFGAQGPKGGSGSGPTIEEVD
Consider `O=C1NC(=S)N(c2ccc(F)cc2)C(=O)/C1=C/c1ccc(Br)o1`, for which the displacement is 68.7% (active).
As to `COc1ccc(N2C(=O)/C(=C/c3ccc(-c4cc(C(=O)O)ccc4Cl)o3)C(=O)NC2=S)cc1`, the displacement was 5%.
On to `C=CCN1C(=O)/C(=C\c2cccs2)C(=O)NC1=S`, for which the displacement is 2.1%.
Take `C=CCN1C(=O)/C(=C\c2cccn2-c2ccc([N+](=O)[O-])cc2)C(=O)NC1=S`: the displacement was 20.3%.
As to `CN1C(=O)NC(=O)/C(=C/c2ccc(Br)o2)C1=O`, the displacement is 2.1%.
In the case of `CN1C(=O)C(=Cc2cccn2-c2cccc([N+](=O)[O-])c2)C(=O)N(C)C1=O`, the displacement is -8.6%.
For `CCOc1ccc(N2C(=O)/C(=C/c3ccc(C)cc3)C(=O)NC2=S)cc1`, the displacement is -3.1%.
On to `O=C1NC(=O)N(c2ccc(Cl)cc2)C(=O)/C1=C/c1ccc(Br)o1`, for which the displacement was -0.1%.
Then `CC(C)C12CN3CCN(CC(C3)C1O)C2` (stereo not given), with 5.4% and 5.3%; and `O=C1NC(=S)N(c2ccccc2)C(=O)/C1=C/c1ccco1`, with 83.4% (active).
For the compound `COc1ccccc1N1CCN(Cc2ccccc2F)CC1`, the displacement was -0.6%.
`CCOc1ccc(N2C(=O)/C(=C/c3ccc(C)o3)C(=O)NC2=S)cc1`: the displacement was -26.6%.
Turning to `CCOc1ccc(N2C(=O)/C(=C/c3ccc(Br)o3)C(=O)NC2=S)cc1`, the displacement is 84.5% (active).
Consider `Cc1ccc(C=C2C(=O)NC(=S)N(c3ccccc3F)C2=O)s1`, for which the displacement is -0.4%.
On to `CN1C(=O)NC(=O)/C(=C/c2ccc(I)o2)C1=O`, for which the displacement was 9.4%.
For `CCOc1ccc(N2C(=O)/C(=C/c3cc(Cl)ccc3O)C(=O)NC2=S)cc1` the value was 0.9%; for `CCN1C(=O)/C(=C/c2ccoc2)C(=O)NC1=S`, 73.6% (active).
Then `CCOc1ccc(NC(=S)NC2CN3CCC2CC3)cc1` (stereo not given), with -0.4%; and `COC(=O)C[C@]1(C(=O)OC)CN(C#N)N(c2ccc(Cl)cc2)C12c1ccccc1-c1ccccc12`, with 10.7%; and `O=C1CN=C(c2cccs2)c2c(sc3c2CCCC3)N1`, with 0.2%.
Regarding `Cc1c(C(=O)N2CCC3(CC2)OCCO3)sc2ncnc(N(C)c3ccccc3)c12`, the displacement is 0.4%.
Then `COc1cc(/C=N/n2cnnc2)ccc1OC(=O)N(C)C`, with 0.2%; and `O=C1NC(=O)N(c2cccc(Br)c2)C(=O)/C1=C/c1ccco1`, with 98.6% (active); and `COc1ccc(CN2C(=O)NC(=O)/C(=C\c3ccoc3)C2=O)cc1`, with -10%.
For `O=C1NC(=S)N(c2cccc(Cl)c2)C(=O)/C1=C/c1ccc(Cl)cc1` the value was -2.1%; for `CN1C(=O)C(C2c3ccccc3C(=O)N2Cc2ccccc2)C(=O)N(C)C1=O` (stereo not given), -7%.
With `C=CCN1C(=O)NC(=O)C(=Cc2cccn2C)C1=O`, the displacement is 0.2%.
With `C=CCN1C(=O)/C(=C\c2cccn2-c2cccc([N+](=O)[O-])c2)C(=O)NC1=S`, the displacement is 60.8% (active).
For `CCOc1ccc2ccccc2c1/C=C1\C(=O)NC(=S)N(c2ccccc2)C1=O`, the displacement is 3.3%.
Turning to `Cc1cccc(N2C(=O)NC(=O)C(=Cc3ccco3)C2=O)c1`, the displacement is 9.1%.
Take `CCOc1ccc(N2C(=O)NC(=O)/C(=C\c3ccc(C)o3)C2=O)cc1`: the displacement was -5.2%.
On to `O=C1NC(=O)N(c2ccccc2)C(=O)/C1=C/c1ccoc1`, for which the displacement was -9.7%.
On to `CCN1C(=O)/C(=C/c2cccn2C)C(=O)NC1=S`, for which the displacement is 72.7% (active).
As to `O=C1NC(=S)N(c2cccc(Br)c2)C(=O)/C1=C/C=C/c1ccccc1`, the displacement is -13.2%.
`Cn1cccc1/C=C1/C(=O)NC(=S)N(c2ccc(Cl)cc2)C1=O`: the displacement is 36.4%.
For the compound `CCOC(=O)N1CCN(C(C)C(=O)c2c[nH]c3ccccc23)CC1` (stereo not given), the displacement is -0.3%.
Then `CCC1(Cc2ccccc2)C(=O)NC(=O)NC1=O`, with 1.5%; and `CC(C)(C)c1ccc(OCCOc2ccccc2C=C2C(=O)NC(=O)NC2=O)cc1`, with -4.4%.
For `CN(C)c1ccc(C=C2C(=O)NC(=S)N(c3ccccc3F)C2=O)cc1`, the displacement is -0.7%.
Take `CCc1nc2ccccc2c(=O)n1-c1ccc2ccccc2c1`: the displacement is 0.4%.
Take `COc1ccc(N2C(=O)/C(=C/c3ccc(I)o3)C(=O)NC2=S)cc1`: the displacement is 92% (active).
Turning to `CCC(=O)N1N=C2C3CCN(CC3)C2C1c1ccc([N+](=O)[O-])cc1` (stereo not given), the displacement was -5.5%.
With `O=C1NC(=S)N(c2cccc(Br)c2)C(=O)/C1=C/c1ccco1`, the displacement was 95.8% (active).
As for `C#CCNc1ccncc1S(=O)(=O)NC(=O)NC(C)C`, the displacement was 5.1%.
Consider `O=S(=O)(c1ccccc1)N1CC1c1ccccc1` (stereo not given), for which the displacement is 0.1%.
`CCC(C)N=Cc1c(O)n(-c2ccccc2)c(=O)[nH]c1=O` (stereo not given): the displacement was -0.1%.
For the compound `O=C1NC(=S)N(c2ccccc2F)C(=O)C1=Cc1ccco1`, the displacement was 96.8% (active).
`Cc1cccnc1NC1=NCC(C)S1` (stereo not given): the displacement is 3.9%.
`O=C1NC(=S)N(c2cccc(Br)c2)C(=O)/C1=C/c1cccs1`: the displacement is -3%.
For `c1ccc(CN2CCN(C3CCCCC3)CC2)cc1` the value was -0.7%; for `CC(C)c1ccc(N2C(=O)NC(=O)/C(=C/c3ccco3)C2=O)cc1`, -1.4%.
For `CN1CCN(c2nccc3c2ncn3C)CC1`, the displacement was -5.2%.
`CCOc1ccc(N2C(=O)/C(=C/c3ccco3)C(=O)NC2=S)cc1`: the displacement is 92% (active).
Consider `c1cc(CN2CCN(C3C4CC5CC(C4)CC3C5)CC2)ccn1` (stereo not given), for which the displacement is 5.7%.
Then `CCOC(=O)C1C(=O)NC2(C)CC1c1cc(OC)ccc1O2` (stereo not given), with 7.2%.

Values taken from PubChem BioAssay AID583 (Sanford-Burnham Center for Chemical Genomics, 2007).
